Rows were chosen to be rich in hits. Some 1.1% of all compounds tested hit in one or more screens of this group.
MOR-DOR inv ag-1 = inverse agonists of MOR-DOR heterodimerization, primary screen, cell-based, luminescence | AID 504357, 2011 | actives 0.21% (n = 340,000) | cell-based MOR-DOR heterodimer luminescence, inverse agonism | Mu-type opioid receptor (Homo sapiens) + Delta-type opioid receptor (Homo sapiens), … | inhibition, % at 9.3 µM; in the data active means inhibition above about 22%, passing the limit was not always enough
HTR5A ag ctr = HTR5A agonists in luminescence cell assay, primary screen, counter-screen for OPRM1-OPRD1 heterodimer agonist project, full-deck HTS; activation, % at 9.3 µM; actives 0.61% (n = 340,000); cell-based; 5-hydroxytryptamine receptor 5A (Homo sapiens), P47898; in the data active means activation mostly above about 9.5%, no sharp cut-off; inactive means mostly below about 7.6%
Target sequence (P47898 whole entry, looked up): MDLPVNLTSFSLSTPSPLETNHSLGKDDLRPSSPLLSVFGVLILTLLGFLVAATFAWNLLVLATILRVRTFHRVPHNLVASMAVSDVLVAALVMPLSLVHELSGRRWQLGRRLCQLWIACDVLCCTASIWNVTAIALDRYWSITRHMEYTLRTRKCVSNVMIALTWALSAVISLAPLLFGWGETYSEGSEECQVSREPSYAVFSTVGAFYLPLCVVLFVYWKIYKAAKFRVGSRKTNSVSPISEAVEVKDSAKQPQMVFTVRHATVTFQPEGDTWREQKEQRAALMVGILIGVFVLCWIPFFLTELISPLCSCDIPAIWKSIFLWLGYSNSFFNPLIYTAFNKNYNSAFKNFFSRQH
HTR5A inv ctr = HTR5A inverse agonists in luminescence cell assay, primary screen, counter-screen for OPRM1-OPRD1 heterodimer inverse agonist project, full-deck HTS; 5-hydroxytryptamine receptor 5A (Homo sapiens), P47898; HTR5A cell line, inverse agonism; inhibition, % at 9.3 µM; actives 0.083% (n = 340,000); in the data active means inhibition mostly above about 23%, no sharp cut-off; inactive means mostly below about 18%
MOR-DOR ag-1 = agonists of OPRM1-OPRD1 heterodimerization, primary screen, cell-based, luminescence. Mu-type opioid receptor (Homo sapiens) + Delta-type opioid receptor (Homo sapiens), …. cells. activation, % at 9.3 µM. actives 0.3% (n = 340,000). AID 504326, 2011; in the data active means activation above about 18%
MOR-DOR inv ag-2 = inverse agonists of MOR-DOR heterodimerization, counter-screen for HTR5A inverse agonist project, cell-based, luminescence. shares compounds with HTR5A inv ctr. U2OS counter-screen cells, complementation luminescence. inhibition, % at 9.3 µM. 190 tested, under 10 active. AID 504912, 2011
HTR5A inv conf = HTR5A inverse agonists, retest of hits, confirmation, cell-based, luminescence. 190 tested, under 10 active. shares compounds with HTR5A inv ctr. HTR5A-expressing cells, inverse agonism. inhibition, % at 9.3 µM
MOR-DOR ag-2 = OPRM1-OPRD1 heterodimerization promoters, counter-screen for HTR5A agonist project, cell-based, luminescence; U2OS counter-screen cells, complementation luminescence, 3 h; shares compounds with HTR5A ag ctr; actives 13% (n = 800); activation, % at 9.3 µM; in the data active means activation above about 18%
HTR5A ag confirm = HTR5A agonists, retest of hits, confirmation, cell-based, luminescence; activation, % at 9.3 µM; shares compounds with HTR5A ag ctr; AID 504915, 2011; actives 17% (n = 800); HTR5A agonist cell assay; in the data active means activation above about 17%
Each line names hits and unclear results; the compound was inactive in the other large screens (follow-up assays come after a bar, where shown); ! = not active in a repeat. Unless noted, how the calls were made is not given here.

Cc1c(N=C/C=C2/N(C)c3ccccc3C2(C)C)c(=O)n(-c2ccccc2)n1C	HTR5A ag ctr 22 | MOR-DOR ag-2 inactive | HTR5A ag confirm 29!
Cc1ccc(C(=O)N2CCCC(N3CCN(c4cccc(C(F)(F)F)c4)CC3)C2)s1 (stereo not drawn)	HTR5A ag ctr 14.6 | MOR-DOR ag-2 inactive | HTR5A ag confirm inactive
CCOc1cc(C(=O)OCc2ccc([N+](=O)[O-])cc2)ccc1OCC(=O)N1CCOCC1	HTR5A ag ctr 16.7 | MOR-DOR ag-2 inactive | HTR5A ag confirm inactive
COc1ccccc1CCc1nnc(CCC(=O)NCC(C)Oc2cccnc2)o1 (stereo not drawn)	none
Cc1cc(C)c(S(=O)(=O)NCCc2cc3ccc(C)c(C)c3[nH]c2=O)c(C)c1	HTR5A ag ctr 16.8 | MOR-DOR ag-2 inactive | HTR5A ag confirm inactive
C=CCn1c(SCC(=O)Nc2ccc(F)cc2)nc2cc(C(=O)O)ccc2c1=O	HTR5A inv ctr 43 | MOR-DOR inv ag-2 inactive | HTR5A inv conf inactive
CCC(=O)N(c1nnc(SCC(=O)NN2C(=O)NC3(CCC(C)CC3)C2=O)s1)C1CC1 (stereo not drawn)	none
Cc1nc2ccc(NC(=O)c3cccs3)cc2c(=O)n1Cc1ccc(Cl)cc1	HTR5A ag ctr 15.4 | MOR-DOR ag-2 inactive | HTR5A ag confirm inactive
CC1CC(C)CN(C(=S)SCc2nc(N)nc(Nc3ccccc3)n2)C1 (stereo not drawn)	none
O=[N+]([O-])c1cc(/C=N/N/C(=N/c2ccccn2)c2ccccn2)ccc1O	HTR5A inv ctr 24 | MOR-DOR inv ag-2 inactive | HTR5A inv conf inactive
COCCNC(=O)c1onc(CSc2ccc(C(C)C)cc2)c1C(=O)O	none
CN1C(=O)c2cccc3c(S(=O)(=O)Nc4ccc(O)c(C(=O)O)c4)ccc1c23	none
COc1ccc2oc(C(=O)CCC(=O)O)c(N)c2c1	none
O=c1[nH]n2c(=O)c3c([nH]c2c1N=Nc1cccc(Cl)c1)CCCC3	HTR5A inv ctr 42 | MOR-DOR inv ag-2 inactive | HTR5A inv conf inactive
Cc1c(N2C(=O)/C(=C/c3ccc(N(C)C)cc3)N(C)C2=S)c(=O)n(-c2ccccc2)n1C	HTR5A inv ctr 29 | MOR-DOR inv ag-2 inactive | HTR5A inv conf inactive
Cc1nc(N)[nH]c(=O)c1CCCNc1ccc([N+](=O)[O-])cc1	none
O=C(Nc1ccc(C(=O)N2CCCC2)cc1)c1ccccc1[N+](=O)[O-]	HTR5A ag ctr 18 | MOR-DOR ag-2 inactive | HTR5A ag confirm inactive
CCOC(=O)C1(CCOC)CCN(Cc2cccc(OCc3ccccc3)c2)CC1	none
Cc1ccc2cc(CCNS(=O)(=O)c3ccc(Br)cc3)c(=O)[nH]c2c1C	none
O=c1[nH]c2ccccc2cc1-c1nnn(-c2ccc(F)cc2)n1	none
CC1Cc2ccccc2N1C(=O)COC(=O)c1c2c(nc3ccccc13)CCCCC2 (stereo not drawn)	HTR5A ag ctr 21.9 | MOR-DOR ag-2 inactive | HTR5A ag confirm inactive
COc1ccc(NC(=O)C(=O)NCCO)cc1Cl	HTR5A ag ctr 15 | MOR-DOR ag-2 inactive | HTR5A ag confirm inactive
COC(=O)c1cn(NC(=O)c2ccc(OC)c([N+](=O)[O-])c2)c(=O)c2ccccc12	none
O=C1Nc2ccccc2C1(O)Cc1ccncc1 (stereo not drawn)	none
CCCc1cc(=O)n2nc(N3CCC(C(=O)Nc4cccc(C(C)=O)c4)CC3)sc2n1	HTR5A ag ctr 16.8 | MOR-DOR ag-2 inactive | HTR5A ag confirm inactive
Cn1c(N=Nc2ccc(N3CCOCC3)cc2)[n+](C)c2ccccc21	HTR5A inv ctr 37 | MOR-DOR inv ag-2 inactive | HTR5A inv conf inactive
O=C(CNC(=O)N1CC(=O)Nc2ccccc21)NCc1ccccc1	none
COc1cccc(C(=O)Nc2ccc(N3CCN(C(=O)c4cccs4)CC3)cc2)c1	HTR5A inv ctr 33 | MOR-DOR inv ag-2 inactive | HTR5A inv conf inactive
CC(=O)Nc1ccc(NC(=O)COc2cccc3c2OC(C)(C)C3)cc1	none
Cc1ccc(C(=O)NCCCNC(=O)COc2ccc(Cl)c(C)c2)cn1	none
O=[N+]([O-])c1ccc(N/N=C/c2ccc(O)c(O)c2O)c(S(=O)(=O)N2CCOCC2)c1	HTR5A inv ctr 27 | MOR-DOR inv ag-2 inactive | HTR5A inv conf inactive
CN(C(=O)COC(=O)c1ccc2c(c1)NC(=O)CS2)C1CCS(=O)(=O)C1 (stereo not drawn)	none
O=C(/C=C/c1ccc(F)cc1)NC(=S)NNC(=O)[C@H]1C[C@@H]1c1ccccc1	HTR5A inv ctr 48 | MOR-DOR inv ag-2 inactive | HTR5A inv conf inactive
O=[N+]([O-])c1cccc(/C=N/Nc2nc(NCc3ccccc3)nc(N3CCOCC3)n2)c1O	HTR5A inv ctr 88 | MOR-DOR inv ag-2 inactive | HTR5A inv conf inactive
N=C1C=CC(=C(c2ccc(N)cc2)c2ccc(N)cc2)C=C1	HTR5A inv ctr 31 | MOR-DOR inv ag-2 inactive | HTR5A inv conf inactive
CCO[C@@H]1OC(C(=O)N2CCN(Cc3ccccc3)CC2)=C[C@H](c2ccc(Br)cc2)[C@H]1CCCO	HTR5A inv ctr 37 | MOR-DOR inv ag-2 inactive | HTR5A inv conf inactive
Cc1nc(NC(=O)COc2ccccc2)sc1C(=O)Nc1cccc(Cl)c1	HTR5A ag ctr 17.6 | MOR-DOR ag-2 inactive | HTR5A ag confirm inactive
C/C(=C\c1ccccc1)CN1CCN(c2cccc(Cl)c2)CC1	none
C(=N\Nc1ncnc2ccccc12)/c1ccccc1	none
COc1ccccc1NC(=O)CSc1n[nH]c(-c2ccccn2)n1	HTR5A inv ctr 39 | MOR-DOR inv ag-2 inactive | HTR5A inv conf inactive
O=C(CSc1nnc(-c2ccccc2Br)o1)N1CCOCC1	HTR5A inv ctr 25 | MOR-DOR inv ag-2 inactive | HTR5A inv conf inactive
O=C(Cc1ccc(Br)cc1)NCCc1ccc(Cl)cc1Cl	HTR5A ag ctr 16 | MOR-DOR ag-2 inactive | HTR5A ag confirm inactive
O=C(N/N=C1\CCCc2ccccc21)c1ccccc1[N+](=O)[O-]	HTR5A ag ctr 14.9 | MOR-DOR ag-2 inactive | HTR5A ag confirm inactive
O=[N+]([O-])c1ccc(N/N=C/c2cccc(O)c2O)c(S(=O)(=O)N2CCOCC2)c1	HTR5A inv ctr 48 | MOR-DOR inv ag-2 inactive | HTR5A inv conf inactive
CCOc1ccc(CN2CCN(CC(O)Cn3c4ccccc4c4ccccc43)CC2)cc1 (stereo not drawn)	none
CCOc1cc(N2CCOCC2)c(OCC)cc1NC(=O)c1oc2ccccc2c1C	HTR5A inv ctr 24 | MOR-DOR inv ag-2 inactive | HTR5A inv conf inactive
O=S(=O)(Nc1cc(Cl)ccc1-n1cncn1)c1cc(Br)ccc1Br	none
Cc1ccccc1Nc1nc(N)nc(COC(=O)/C=C/c2ccco2)n1	none
